32 molecules from PubChem BioAssay (NCATS) can be followed below.

“And” between values parts separate entries of the source, which are not always exact repeats. Equal values may be shown once. Values without a mark were called inactive. Records with an inconclusive call do not appear. The source made the active and inactive calls. Unless noted, the call rests on the fitted dose curve; in most records, active means well fitted curve in the direction sought with a large enough effect; inconclusive means small, poorly fitted or top-dose-only effect, or another doubt; inactive means no such curve, though single readings can be large; an effect the other way counts as inactive or inconclusive.

A short description of experiment [1]: qHTS assay for environmental chemicals that activate the Aryl hydrocarbon Receptor (AhR) signaling pathway (AID 651777). Further: % of control where 0% means no effect; nearly all actives have a fitted effect of over 15% in size. The conditions noted are these: 1A2-DRE human hepatoma cells, luciferase, 24 h; active compounds read high. A digest of the protocol: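 AhR activation is scored as a rise in luciferase from a stable DRE–CYP1A2 promoter construct in human hepatoma cells. Treatment lasts 24 hr at 37 C; detection uses One-Glo after 30 min at room temperature.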

For experiment [2], the target named is Peroxisome proliferator-activated receptor alpha (Homo sapiens) (UniProt Q07869). As to the kind of experiment: qHTS assay for small molecule agonists of the peroxisome proliferator-activated receptor alpha (PPARalpha) signaling pathway (AID 651778). Further: % of control where 0% means no effect. To be noted: PathHunter PPARalpha complementation, chemiluminescence, 6 h; active compounds read high. The method in brief: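 Chemiluminescence from complemented enzyme reported PPARalpha activation in cells after 6 hr of compound treatment at 37 C. The detection reagent was incubated for 60 min at room temperature, and compounds were scored as agonists.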

Experiment [3] is described as follows: qHTS assay to identify small molecules that stimulate interleukin-8 (IL-8) secretion (AID 651758; active means well fitted activation curve with a large enough effect in the signal ratio; the % refers to the signal ratio; further: 0% is about no effect). To be noted: HTRF ratio (665/615); series mostly up to 92.2 µM. The method in brief:
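Secreted IL-8 measured by TR-FRET sandwich (cryptate and XL665 antibodies) from THP-1 cells exposed to compound overnight (16 hrs, 37 C).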

Experiment [4] concerns the target Arylsulfatase A (Homo sapiens) (UniProt P15289). As to the kind of experiment: qHTS screen for enhancers of Arylsulfatase A (ASA1): LOPAC Validation Assay (AID 720538). To be noted: ASA enzyme activity, LOPAC qHTS enhancer assay; series mostly up to 57.5 µM. A digest of the protocol: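 First, ASA-I179S fibroblasts from an MLD patient adhered for 6 hrs. Next, compounds were added for 48h. Then pNCS substrate (0.5mM final) with lysis buffer reacted 14h at room temperature before NaOH stop and fluorescence measurement.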
A general note: In qHTS, concentration-response curves come from the screen itself.

Experiment [5] is described as follows: qHTS for compounds that reverse cellular toxicity of Amyloid beta (A-beta) peptide in yeast: LOPAC Validation Assay (AID 720559).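 Further: plate controls were DMSO for no effect and equimolar ferric chloride plus clioquinol rescue for full effect.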 The conditions noted are these: yeast expressing A-beta; series mostly up to 46.1 µM. A digest of the protocol:
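Activity is expressed relative to DMSO and an equimolar ferric chloride/clioquinol mix. Compounds were pinned into medium with A-beta-expressing yeast, grown 48 hr at 30 C, then read by absorbance at 600 nm.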

Experiment [6] in a line: qHTS for Inhibitors of Ubiquitin-specific Protease USP2a Using CHOP2 as the Reporter: K633 Counterscreen (AID 652168). Further: % of control where 0% means no effect. To be noted: No-enzyme DiUb K48 IQF substrate fluorescence interference, kinetic; series mostly up to 57.5 µM. The method in brief:
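Cell-free interference counterscreen without USP2a: compounds pinned into enzyme-free buffer (20 mM Tris pH 8, 2 mM beta-mercaptoethanol, 0.05% Chaps), then DiUb K48-4IQF substrate added (100 nM stock); fluorescence read kinetically, Ex 525/Em 598.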

The nature of experiment [7]: qHTS for Inhibitors of Ubiquitin-specific Protease USP2a Using CHOP2 as the Reporter: Cytotox Assay (AID 652170).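 Further: HCT116 human colon cancer cells at 600 per well; plate controls were DMSO-treated cells for no effect and wells without cells for full effect; nearly all actives have a fitted effect of over 70% in size.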 The conditions noted are these: HCT116 viability, CellTiter-Glo luminescence, 72 h; series mostly up to 46.1 µM. From the text:
Homeostasis of cellular proteins is maintained through a combination of synthesis and degradation. The pathway that accounts for the majority of protein degradation is the ubiquitin-proteasomal pathway. Ubiquitin (Ub) is highly conserved in all cells and the generation of a multi-Ub chain typically targets proteins for degradation by the proteasome. However, ubiquitination is highly reversible and dynamic. Deubiquitination, the reverse process, is catalyzed through the action of enzymes referred to as isopeptidases or deubiquitinating enzymes (DUBs). This group of enzymes is collectively responsible for maintaining adequate pools of free ubiquitin and regulating the ubiquitination status of cellular proteins. The class of DUBs referred to as the ubiquitin-specific proteases (USP) family functions endoproteolytically to cleave Ub chains from a wide range of protein substrates. […] This assays monitors cell proliferation by quantitating the amount of ATP present by luciferase, which in the presence of ATP converts pro-luciferin into the luminescent luciferin product. A compound that inhibits cell proliferation would result in a decrease in luminescence. […]
5 uL of HCT116 (600 cells/well) were plated into a 1536 well plate and then incubated for 6 hr at 37 deg C, 5% CO2. […] Then, 3 uL of Cell Titer Glo is added, the plate is left at RT for 10 min, before luminescence is detected using the ViewLux.

In experiment [8] the target is Ubiquitin carboxyl-terminal hydrolase 2 (Homo sapiens) (UniProt O75604). As to the kind of experiment: qHTS for Inhibitors of Ubiquitin-specific Protease USP2a Using CHOP2 as the Reporter: K484 Substrate (AID 652173).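 Further: cleavage of internally quenched K48 di-ubiquitin substrate measured as rising fluorescence over time; nearly all actives have a fitted effect of over 70% in size.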 The conditions noted are these: USP2 cleavage of DiUb K48 IQF substrate, fluorescence; series mostly up to 57.5 µM. The method in brief: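 USP2 (dispensed at 5 nM) was pinned with compounds, then DiUb K48 internally quenched fluorescent substrate (dispensed at 100 nM) was added. The buffer was 20 mM Tris pH 8, 2 mM beta-mercaptoethanol and 0.05% CHAPS. Cleavage was read kinetically as rising fluorescence, Ex 525/Em 598.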

In experiment [9] the target is Tyrosine-protein kinase Yes (Homo sapiens) (UniProt P07947). As to the kind of experiment: qHTS for small molecule inhibitors of Yes1 kinase: Primary Screen (AID 686947).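 Further: plate controls were DMSO with enzyme for no effect and no-enzyme DMSO wells for full effect; nearly all actives have a fitted effect of over 60% in size.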 The conditions noted are these: Yes1 kinase biochemical qHTS inhibition; series mostly up to 76.9 µM. The method in brief: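 Yes1 (4 nM) preincubated 20 min with compound, then 60 min room-temperature reaction with 0.1 mM ATP and 0.3 mg/mL poly(E4Y) in pH 7.5 Tris, 10 mM MgCl2. ADP measured by ADP-Glo luminescence, normalised to enzyme/no-enzyme controls.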

Experiment [10] in a line: qHTS for small molecule inhibitors of Yes1 kinase: Counter Assay (AID 686950).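 Further: no kinase present so only ADP-Glo detection of a fixed ADP amount is tested; luminescence from ADP-Glo reporting ADP in a fixed ATP and ADP mixture; 0% = DMSO wells with ATP plus ADP and -100% = ATP-only wells without ADP.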 To be noted: series mostly up to 76.9 µM. The method in brief: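 Luminescence read-out from ADP-Glo quantifies a fixed ADP amount (0.02 mM ADP with 0.08 mM ATP) after 60 min at room temperature; signal is normalized between DMSO wells with ATP/ADP and with 0.1 mM ATP alone.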

Chain of Arylsulfatase A (Homo sapiens) (P15289 whole entry, looked up): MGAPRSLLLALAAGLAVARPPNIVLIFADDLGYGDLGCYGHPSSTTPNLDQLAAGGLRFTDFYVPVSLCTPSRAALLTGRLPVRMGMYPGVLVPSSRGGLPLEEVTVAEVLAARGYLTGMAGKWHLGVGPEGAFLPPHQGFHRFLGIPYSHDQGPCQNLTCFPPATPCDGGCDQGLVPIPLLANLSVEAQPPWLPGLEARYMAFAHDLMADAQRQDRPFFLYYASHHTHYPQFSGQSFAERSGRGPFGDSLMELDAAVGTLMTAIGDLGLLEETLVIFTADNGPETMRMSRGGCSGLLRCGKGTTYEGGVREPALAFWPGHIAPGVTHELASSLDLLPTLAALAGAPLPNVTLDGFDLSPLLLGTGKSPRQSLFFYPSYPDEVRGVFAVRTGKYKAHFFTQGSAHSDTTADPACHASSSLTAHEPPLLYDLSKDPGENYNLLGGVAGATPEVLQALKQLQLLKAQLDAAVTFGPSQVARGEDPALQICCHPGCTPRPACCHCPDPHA
Chain of Peroxisome proliferator-activated receptor alpha (Homo sapiens) (Q07869 whole entry, looked up): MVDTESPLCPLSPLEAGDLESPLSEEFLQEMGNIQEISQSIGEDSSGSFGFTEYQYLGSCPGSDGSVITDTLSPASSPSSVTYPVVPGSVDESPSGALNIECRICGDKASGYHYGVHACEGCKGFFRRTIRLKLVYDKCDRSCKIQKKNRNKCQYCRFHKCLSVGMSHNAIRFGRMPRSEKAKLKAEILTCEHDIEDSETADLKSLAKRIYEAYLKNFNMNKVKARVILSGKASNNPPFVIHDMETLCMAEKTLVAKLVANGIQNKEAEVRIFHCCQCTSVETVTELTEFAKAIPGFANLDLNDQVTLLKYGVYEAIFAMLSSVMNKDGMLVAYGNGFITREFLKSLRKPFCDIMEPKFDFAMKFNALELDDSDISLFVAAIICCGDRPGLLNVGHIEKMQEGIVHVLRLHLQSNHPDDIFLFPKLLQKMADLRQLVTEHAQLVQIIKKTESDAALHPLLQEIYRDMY
Chain of Tyrosine-protein kinase Yes (Homo sapiens) (P07947 whole entry, looked up): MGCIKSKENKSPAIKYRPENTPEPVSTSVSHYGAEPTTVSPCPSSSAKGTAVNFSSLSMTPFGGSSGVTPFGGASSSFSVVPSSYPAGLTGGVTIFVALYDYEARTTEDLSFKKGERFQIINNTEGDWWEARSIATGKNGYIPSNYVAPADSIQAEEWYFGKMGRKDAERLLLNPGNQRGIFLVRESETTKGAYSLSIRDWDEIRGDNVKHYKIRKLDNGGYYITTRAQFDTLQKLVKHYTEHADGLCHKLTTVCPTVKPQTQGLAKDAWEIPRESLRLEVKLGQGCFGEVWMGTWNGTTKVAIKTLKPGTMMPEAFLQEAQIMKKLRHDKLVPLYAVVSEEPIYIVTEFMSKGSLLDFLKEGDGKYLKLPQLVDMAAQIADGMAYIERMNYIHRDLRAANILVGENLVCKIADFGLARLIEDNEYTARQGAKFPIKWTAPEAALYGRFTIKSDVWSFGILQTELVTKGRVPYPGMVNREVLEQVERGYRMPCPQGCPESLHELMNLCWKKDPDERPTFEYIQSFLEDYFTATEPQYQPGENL
Chain of Ubiquitin carboxyl-terminal hydrolase 2 (Homo sapiens) (O75604 whole entry, looked up): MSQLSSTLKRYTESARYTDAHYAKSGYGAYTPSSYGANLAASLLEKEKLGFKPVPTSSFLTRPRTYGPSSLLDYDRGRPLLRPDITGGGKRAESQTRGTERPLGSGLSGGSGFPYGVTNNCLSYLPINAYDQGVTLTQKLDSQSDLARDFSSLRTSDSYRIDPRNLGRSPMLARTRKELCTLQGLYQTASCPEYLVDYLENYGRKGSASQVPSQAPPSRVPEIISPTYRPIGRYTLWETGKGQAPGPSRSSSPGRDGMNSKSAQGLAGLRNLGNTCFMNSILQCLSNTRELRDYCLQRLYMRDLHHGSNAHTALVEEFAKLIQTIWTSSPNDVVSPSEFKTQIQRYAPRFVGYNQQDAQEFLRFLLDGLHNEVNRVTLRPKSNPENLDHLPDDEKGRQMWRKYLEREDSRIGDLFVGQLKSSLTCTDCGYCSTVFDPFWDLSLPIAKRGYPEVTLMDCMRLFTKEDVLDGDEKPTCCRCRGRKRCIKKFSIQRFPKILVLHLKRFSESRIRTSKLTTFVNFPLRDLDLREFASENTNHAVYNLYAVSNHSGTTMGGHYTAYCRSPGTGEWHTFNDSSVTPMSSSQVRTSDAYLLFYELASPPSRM

Turning to `O=S(=O)(O)NC1CCCCC1`, in [1], the activation was 1.78%. Moreover, in experiment [2], the max response was -1.02%.
For the molecule `NCCNCCNCCN`, the result in experiment [3] was inactive. In addition, the max response in [2] was -1.93%.
On to `C[C@]12C[C@H](O)[C@H]3[C@@H](CCC4=CC(=O)CC[C@@]43C)[C@@H]1CC[C@@H]2C(=O)CO`, for which the activation in [1] is -0.656% and -0.0877%. In addition, the max response in experiment [2] is -1.77% and -2.82%. For the same molecule, the Potency entry in experiment [4] was “inactive”. In addition, the outcome in [5] was inactive.
In the case of `Oc1cccc(O)c1`, in [1], the activation was 2.18%. Also, the max response in experiment [2] was -10.6%.
In the case of `CCCCC(CC)COC(=O)c1ccccc1O` (configuration not stated), the activation in experiment [1] is -0.423%. Besides, the max response in experiment [2] was 0.691%.
Take `O=C1NS(=O)(=O)c2ccccc21`: in [2], the max response is 0.552%.
Turning to `NC(=O)c1ncn([C@@H]2O[C@H](CO)[C@@H](O)[C@H]2O)n1`, the activation in experiment [1] was 0.173%. In addition, the max response in [2] was -11%. Besides, the call in [5] was inactive.
Consider `CN(C)CCCN1c2ccccc2Sc2ccc(Cl)cc21`, for which the activation in experiment [1] is 3.61%. The max response in experiment [2] was -0.127%. In addition, the call in [5] was inactive.
Take `CCCCOC(=O)c1ccc(O)cc1`: the activation in experiment [1] was 6.66% and 14.1%. Moreover, the max response in [2] is -8.78% and 4.43%.
As to `CCCc1c(OCCCCc2nn[nH]n2)ccc(C(C)=O)c1O`, in experiment [2], the max response was 11.9%.
As to `Nc1ccc(S(=O)(=O)Nc2nccs2)cc1`, the activation in [1] is -0.168%. In [2], the max response is -1.3%. Also, the molecule was classed as inactive in [6], in experiment [7] and in [8].
In the case of `Cc1cccc(Nc2cc(Cl)nc(SCC(=O)O)n2)c1C`, the activation in experiment [1] was -1.86%. Moreover, in experiment [2], the max response was -1.35%.
As to `CC(=O)O[C@@]12CO[C@@H]1C[C@H](O)[C@@]1(C)C(=O)[C@H](O)C3=C(C)[C@@H](OC(=O)[C@H](O)[C@@H](NC(=O)OC(C)(C)C)c4ccccc4)C[C@@](O)([C@@H](OC(=O)c4ccccc4)[C@H]21)C3(C)C`, the molecule was called inactive in experiment [9] and in experiment [10].
In the case of `CC(CN1c2ccccc2Sc2ccccc21)N(C)C` (configuration not stated), the activation in [1] is -0.788%. The max response in experiment [2] is -2.77%. In addition, the Potency result in experiment [4] was “inactive”. The result in experiment [5] was inactive.
In the case of `COc1ccccc1O`, in experiment [1], the activation is 0.592% and -0.634% and 2.1%. Moreover, the max response in experiment [2] is -1.16% and 0.39% and -4.81%.
Take `CCCCCCCCCCCCOS(=O)(=O)O`: the outcome in experiment [3] was inactive. Also, the activation in experiment [1] was 1.08% [middle of 4 runs]. Moreover, in experiment [2], the max response is 11.8% and 23.9% and 3.99%.
As to `CC(O)CN(CCN(CC(C)O)CC(C)O)CC(C)O` (configuration not stated), in [1], the activation is 0.546%. Moreover, the max response in [2] was -1.89%.
Consider `CC1=C(/C=C/C(C)=C/C=C/C(C)=C/C(=O)O)C(C)(C)CCC1`, for which the activation in [1] was 4.57% and 7.11%. Moreover, in [2], the max response is -0.0468% and 3.03%. Moreover, the Potency result in experiment [4] was “inactive”. The molecule was called inactive in experiment [5].
On to `NC(=O)N/N=C/c1ccc([N+](=O)[O-])o1`, for which the outcome in experiment [3] was inactive. In addition, the activation in experiment [1] is 5.25% and 3.59%. For the same molecule, the max response in [2] is 0.128% and 1.29%.
Take `COC(=O)C1=C(C)NC(C)=C(C(=O)OC)C1c1ccccc1[N+](=O)[O-]`: the result in experiment [3] and in experiment [5] was inactive. In [1], the activation is 3.95%. For the same molecule, the max response in experiment [2] is -2.24%. Further, in experiment [4], the Potency result is “inactive”.
As to `Oc1cn2c(n1)Nc1ccc(Cl)c(Cl)c1C2`, the molecule was classed as inactive in experiment [9] and in [10].
For `CCOC(=O)c1ccc(O)cc1`, the activation in experiment [1] is 6.21%. Also, the max response in experiment [2] was -1.04%.
In the case of `CN(C)CCC=C1c2ccccc2CCc2ccccc21`, the activation in experiment [1] is -1.66% and 0.429%. The max response in experiment [2] was -4.24% and -3.42%. In [5], the molecule was classed as inactive.
Take `CN(C)CCCN1c2ccccc2CCc2ccccc21`: the activation in experiment [1] is -0.861%. In addition, the Potency result in experiment [4] is “inactive”. Besides, in experiment [5], the molecule was classed as inactive.
`O=C1O[C@H]([C@@H](O)CO)C(O)=C1O`: the activation in [1] is 0.758% and 0.0107%. Also, in experiment [2], the max response is -1.42% and -0.305%.
`O=C1c2c(O)cccc2Cc2cccc(O)c21`: the result in [3] was inactive. For the same molecule, the activation in experiment [1] was -0.232%. Also, in [2], the max response is -2.77%.
Turning to `Cc1c(O)cccc1C(=O)N[C@@H](CSc1ccccc1)[C@H](O)CN1C[C@H]2CCCC[C@H]2C[C@H]1C(=O)NC(C)(C)C`, in experiment [1], the activation is -9.16%. Besides, in experiment [2], the max response was -6.84%.
For `Cc1cc2nc3c(=O)[nH]c(=O)nc-3n(C[C@H](O)[C@H](O)[C@H](O)CO)c2cc1C`, the max response in experiment [2] was 3.79%.
With `[Cl][In]([Cl])[Cl]`, the activation in experiment [1] was 0.307%. Further, the max response in experiment [2] was -1.33%.
Take `COc1ccc(Cl)cc1C(=O)NCCc1ccc(S(=O)(=O)NC(=O)NC2CCCCC2)cc1`: the activation in experiment [1] was 1.06%. In addition, the max response in [2] was 0.201%. In [4], the Potency result was “inactive”. Besides, the molecule was classed as inactive in experiment [5].
As to `CC(O)COc1ccccc1` (configuration not stated), the activation in experiment [1] is 1.38%. Further, the max response in experiment [2] was -0.783%.
Consider `Cc1cc(CC(=O)O)n(C)c1C(=O)c1ccc(Cl)cc1`, for which the activation in experiment [1] was 0.224%. The max response in [2] was -2.08%.
